Compound activity deposited in PubChem by National Center for Advancing Translational Sciences (NCATS).
Rows were chosen to be rich in hits. Some 5.9% of all compounds tested hit in one or more screens of this group.
RORgamma inh: qHTS for inhibitors of ROR gamma transcriptional activity; Nuclear receptor ROR-gamma (Mus musculus), P51450; Drosophila S2 Gal4-RORgamma UAS-luciferase reporter, 20 h; Potency, µM (series often up to 53.6 µM), inactives show at the highest dose activity change, negative = inhibition, usual class: inhibitors; hit rate 5.4% among 310,000; AID 2551, 2010; note: potency is the fitted concentration of half-maximal effect; nearly all actives have a fitted effect of over 60% in size
Target sequence (P51450 whole entry, looked up, the tested form may be a part): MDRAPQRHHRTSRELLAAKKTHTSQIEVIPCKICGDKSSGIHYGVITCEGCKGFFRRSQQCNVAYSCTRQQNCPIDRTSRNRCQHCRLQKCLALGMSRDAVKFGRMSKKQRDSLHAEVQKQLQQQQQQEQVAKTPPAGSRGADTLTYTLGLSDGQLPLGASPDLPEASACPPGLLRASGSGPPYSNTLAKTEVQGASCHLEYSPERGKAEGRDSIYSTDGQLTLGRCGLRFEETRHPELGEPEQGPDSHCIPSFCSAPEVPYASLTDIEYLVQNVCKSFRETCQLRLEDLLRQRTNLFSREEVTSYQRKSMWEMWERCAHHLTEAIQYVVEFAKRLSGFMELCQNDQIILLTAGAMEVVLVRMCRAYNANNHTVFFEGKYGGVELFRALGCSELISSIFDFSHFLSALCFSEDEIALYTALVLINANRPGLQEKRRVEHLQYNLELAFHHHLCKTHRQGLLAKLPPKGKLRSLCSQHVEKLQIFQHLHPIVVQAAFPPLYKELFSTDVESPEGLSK
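Luminescence from a UAS-regulated Photinus luciferase reporter in stably transfected Drosophila Schneider cells is measured; decreased signal marks ROR gamma inhibition. Fusion expression is induced by 700 uM copper sulfate for 20 hr.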
VP16 counter: VP16 counterscreen qHTS for inhibitors of ROR gamma transcriptional activity; Drosophila S2 Gal4-VP16 UAS-luciferase, luminescence, 20 h; Potency, µM (highest dose often 53.6 µM), for inactives: at the top dose activity, negative = inhibition, most hits filed as inhibitors; hit rate 3.5% among 310,000;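 note: Gal4-VP16 expression switched on by copper sulfate through the metallothionein promoter; potency is the fitted concentration of half-maximal effect; nearly all actives have a fitted effect of over 50% in size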
FBPA coupling cs: qHTS Assay for Inhibitors of Fructose-1,6-bisphosphate Aldolase from Giardia Lamblia: Coupling assay counterscreen | activity change, negative = inhibition, % at 58.2 µM, hits read low | coupling enzyme system counterscreen, AmpLite Red fluorescence | AID 2472, 2010 | hit rate 0.67% among 290,000; in the data active = activity change below about -30%
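Final compound at 57.5 uM, incubated 10 min at RT with coupling enzyme reagent (glyceraldehyde-3-phosphate), then 20 min with substrate and AmpLite Red detection. Fluorescence read at 525/598 nm; tests interference with the coupling assay, not aldolase inhibition.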
TrxR1 inh: qHTS Assay for Inhibitors of Mammalian Selenoprotein Thioredoxin Reductase 1 (TrxR1): qHTS; Thioredoxin reductase 1, cytoplasmic (Rattus norvegicus), O89049; recombinant rTrxR1, NADPH fluorescence consumption, selenite substrate; Potency, µM (top dose mostly 114 µM), without a hit: at the highest dose activity change, negative = inhibition, usual class: inhibitors; hit rate 1% among 390,000; note: potency is the fitted concentration of half-maximal effect; nearly all actives have a fitted effect of over 65% in size
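Rat TrxR1 (90 nM in the dispensed reagent) was pre-reduced with 400 uM NADPH for 5 min at room temperature, then incubated with compound for 15 min. After 400 uM selenite was added, NADPH fluorescence (Ex 340/Em 450 nm) was followed for 8 min.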
TrxR1 substrate: qHTS Assay for Substrates of Mammalian Selenoprotein Thioredoxin Reductase 1 (TrxR1): qHTS. Thioredoxin reductase 1, cytoplasmic (Rattus norvegicus), O89049. purified TrxR1 substrate turnover, NADPH consumption readout. Potency, µM (top dose mostly 114 µM), for inactives: at the top dose activity change, negative = substrate turnover. hit rate 0.01% among 390,000; note: potency is the fitted concentration of half-maximal effect; nearly all actives have a fitted effect of over 50% in size
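Rat TrxR1, dispensed at 90 nM, was prereduced with 400 uM NADPH (final) for 5 min at ~22 deg C, then incubated with compound 15 min before 400 uM selenite. A first-read NADPH fluorescence drop versus no-compound background flagged substrates.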
GALK inhibitor: qHTS Assay for Inhibitors of Human Galactokinase (GALK). hit rate 0.007% among 270,000. P51570. Potency, µM (top dose mostly 57.5 µM), without a hit: at the highest dose activity change, negative = inhibition, hits mostly inhibitors. Purified GALK, Kinase-Glo residual ATP luminescence; note: potency is the fitted concentration of half-maximal effect
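5 nM enzyme, 35 uM ATP, 100 uM galactose, 20 mM HEPES pH8.0, 5 mM MgCl2; 1 h RT; residual ATP by Kinase-Glo Plus luminescence, qHTS format.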
* = called active by the depositor; ? = inconclusive; nt = no result given; [ ] = remark or other dose. Unless noted, calls come from the whole dose curve; as a rule, active = well fitted curve in the direction sought with a large enough effect; inconclusive = small, poorly fitted or top-dose-only effect, or another doubt; inactive = no such curve, though single readings can be large; an effect the other way counts as inactive or inconclusive. % is set by controls: 0 for no effect and ±100 for the full control effect.

SMILES	RORgamma inh	VP16 counter	FBPA coupling cs	TrxR1 inh	TrxR1 substrate	GALK inhibitor
CCOC(=O)[C@@H]1[C@H]2COc3cc(OC)ccc3[C@@H]2N2C(=O)N(c3ccc(C)cc3)C(=O)[C@@]12C	5µM*	1%	-1	17%[2.29 µM]	-6%	nt
C/C(=N\Nc1nc(-c2ccccc2O)nc2ccccc12)c1ccccc1	4.5µM*	?	1	-1%	-8%	2%
CCCn1c(-c2ccncc2)n[nH]c1=S	?	6%	2	-23%[57.1 µM]	-10%	9%
CN(O)/C=N/C(=S)Nc1ccc(Cl)cc1Cl	18µM*	1%	2	-14%	0%	-3%
CC(C)OC(=O)c1cc2c(ccn2C)n1CC(=O)N(Cc1ccccc1)c1ccc(F)cc1	6%	?	-19	4%	5%	-1%
CCOC(=O)c1ccc(NC(=S)Nc2ccccc2)cc1	?	-13%	4	-39%	10%[57.1 µM]	2%
CC1=CC(C)(C)Nc2ccc(OC(=O)C(Cc3ccccc3)N3C(=O)c4ccccc4C3=O)cc21 (stereo not given)	?	-18%	-5	19%[57.1 µM]	6%[57.1 µM]	-2%
COc1nnc(-c2ccc(C)c(S(N)(=O)=O)c2)c2ccccc12	20%	3%	-1	11%	-2%	-2%
C/C(=N\N=C1\NC(=O)C(Cc2ccccc2)S1)c1ccccc1 (stereo not given)	10µM*	-24%	3	28%	-2%	1%
COc1cccc(N2CC(NC(=O)C(=O)c3c(C)[nH]c4ccccc34)CC2=O)c1 (stereo not given)	nt	nt	nt	-5%	-12%	nt
COc1cc(/C=C2\SC(=S)N(NC(=O)c3ccncc3)C2=O)ccc1O	-14%	-8%	8	-21%	-17%	-1%
O=C1C2CCCN2C(c2ccc(Cl)cc2)N1c1nccs1 (stereo not given)	13µM*	-22%	6	16%	4%	0%
COc1ccc(-c2nc3cnc(N4CCNCC4)nc3n(Cc3ccc(F)cc3)c2=O)cc1	-25%	-10%	-1	nt	nt	nt
COc1ccccc1NC(=O)Nc1nn(C)c2cccc(N(C)C)c12	19%	-16%	-34*	-9%[57.1 µM]	11%[57.1 µM]	4%
COc1ccc(NC(=O)C2CC(=O)NC(Nc3cccc(C)c3)=N2)cc1 (stereo not given)	-20%	-6%	-1	6%[57.1 µM]	7%[57.1 µM]	1%
COc1cc(O)c(C(CC(=O)N2CCCC(C)C2)c2ccc3c(c2)OCO3)c(OC)c1 (stereo not given)	3.5µM*	-7%	-16	-3%	-5%	-3%
CCOc1cc(C2CC(=O)N3CN(C4CCCCC4)CSC3=C2C#N)ccc1O (stereo not given)	13%	-1%	-35*	?	-3%	-1%
O=C(Cc1ccc(-n2cccc2)cc1)NCc1ccccc1Cl	36%	5%	-2	-3%	1%	1%
CN(C)c1ccc(C(=S)N2CCCCC2)cc1	11µM*	0%	2	?	-16%	4%
CCOC(=O)C1CCN(C(=O)c2cc(COc3ccc(OC)c4ccccc34)on2)CC1	0%	-3%	-37*	4%	-10%	7%
CCCCN(Cc1ccccc1)C1CCN(Cc2ccccc2)CC1	-23%	-2%	0	21%	2%	3%
Nc1nc(Sc2c([N+](=O)[O-])cc(C(F)(F)F)cc2[N+](=O)[O-])n[nH]1	10µM*	16µM*	1	16µM*	7%[57.1 µM]	1%
COc1ccc2[nH]c(O)c(N=NC(=O)c3ccc(NS(=O)(=O)c4cccs4)cc3)c2c1	nt	nt	nt	3%	-2%	nt
CCn1c(Cc2ccc(OC)cc2)nc2ccccc21	11µM*	35µM*	0	-8%[57.1 µM]	-2%	-1%
O=C(O)C1CCCCC1C(=O)NCCc1cccc(Cl)c1 (stereo not given)	1%	-14%	-1	12%	4%	1%
CCn1c(-c2ccccc2SC)n[nH]c1=S	14µM*	-11%	-3	16%[57.1 µM]	-5%[57.1 µM]	0%
COc1ccc(CCNc2ccc(N3C(=O)CC(C)C3=O)cc2[N+](=O)[O-])cc1OC (stereo not given)	-67%	6.3µM*	-3	7%	-4%	0%
